Sampled rows, rich in hits. Any-hit rate of the full collection: about 4.2%.
PrPC TRFRET: cell surface PrPC inhibition, primary TR-FRET screen; P04156; TR-FRET read-out; inhibition, % at 13.8 µM; hit rate 0.43% among 370,000; AID 720596; in the data active means inhibition above about 24%; further: 0% = median of the test wells and 100% = reference compound wells
GDH-TPI counter: inhibits GDH-TPI coupling enzymes, artifact for Mtb FBA screen; GDH-TPI coupled enzyme counterscreen, NADH absorbance; inhibition, % at 4.8 µM; hit rate 1.2% among 360,000; AID 588335; in the data active means inhibition above about 30%;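 further: 0% = DMSO wells and 100% = wells lacking the enzyme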
RecA splice inh: blocks M. tuberculosis RecA intein splicing. cell-free RecA intein splicing, fluorescence. inhibition, % (concentration not given with the values). hit rate 0.75% among 290,000; in the data active means inhibition above about 30%;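 further: 0% = vehicle wells and 100% = reference inhibitor control wells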
Target sequence (P9WHJ3 whole entry, looked up, canonical isoform): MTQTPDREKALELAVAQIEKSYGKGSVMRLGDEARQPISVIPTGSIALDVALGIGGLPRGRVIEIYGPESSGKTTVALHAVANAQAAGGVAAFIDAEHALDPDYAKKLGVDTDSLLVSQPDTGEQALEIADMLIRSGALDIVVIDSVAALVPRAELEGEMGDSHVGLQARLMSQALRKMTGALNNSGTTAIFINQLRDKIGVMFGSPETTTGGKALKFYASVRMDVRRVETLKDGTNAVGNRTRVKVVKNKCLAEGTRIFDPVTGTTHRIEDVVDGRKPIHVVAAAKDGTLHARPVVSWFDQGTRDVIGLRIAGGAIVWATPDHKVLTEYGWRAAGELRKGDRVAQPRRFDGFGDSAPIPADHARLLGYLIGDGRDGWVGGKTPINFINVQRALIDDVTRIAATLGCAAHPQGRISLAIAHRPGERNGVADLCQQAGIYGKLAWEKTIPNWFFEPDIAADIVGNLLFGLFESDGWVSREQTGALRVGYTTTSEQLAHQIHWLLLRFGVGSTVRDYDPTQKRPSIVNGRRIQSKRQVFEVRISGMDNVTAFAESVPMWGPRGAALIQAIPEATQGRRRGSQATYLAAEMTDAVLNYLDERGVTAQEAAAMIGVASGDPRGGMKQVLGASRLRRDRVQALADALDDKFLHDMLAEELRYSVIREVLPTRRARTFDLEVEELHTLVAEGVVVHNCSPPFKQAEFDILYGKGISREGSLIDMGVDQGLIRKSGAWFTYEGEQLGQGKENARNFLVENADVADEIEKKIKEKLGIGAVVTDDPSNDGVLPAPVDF
FBA Mtb inh: Mtb fructose-bisphosphate aldolase inhibition | purified M. tuberculosis FBA, fluorescence read-out | hit rate 2.3% among 360,000 | inhibition, % at 1 µM; in the data active means inhibition above about 27%;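 further: 0% = vehicle and 100% = reference inhibitor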
BJeLR lethal: BJeLR cell viability loss; BJeLR (HRASV12) viability, CellTiter-Glo ATP luminescence, 48 h; inhibition, % (no concentration beside the values); hit rate 0.17% among 300,000; in the data active means inhibition above about 50%
* hit, by the source's call.

For CC12CCC(C)(c3nc4ccccc4nc31)C2(C)C the results were PrPC TRFRET 0.0, GDH-TPI counter 5.0, RecA splice inh -3.5, FBA Mtb inh 1.8 and BJeLR lethal 4.0.
`N#CCC[C@@H]1CC[C@]2(CCCN(Cc3ccc(Br)cc3)C2)O1` gave PrPC TRFRET -11.9.
`CCN(CC)S(=O)(=O)c1ccc(N/N=C/c2cccnc2)nc1` gave PrPC TRFRET 1.6, GDH-TPI counter 72.8*, RecA splice inh 3.3, FBA Mtb inh 0.1 and BJeLR lethal 0.9.
`Cc1cccc(NC(=S)NC2CCCC2)n1` gave PrPC TRFRET 4.3, GDH-TPI counter 1.0, RecA splice inh 0.5, FBA Mtb inh 0.8 and BJeLR lethal 3.3.
For CC(C)N1CCCCC(NC(=O)c2ccc(F)c(F)c2)C1=O (centres undefined) the results were PrPC TRFRET 3.9.
COC(=O)CNC(=O)[C@H](Cc1ccccc1)NC1(C(=O)NCCc2c[nH]c3ccccc23)CCCCC1 was read as PrPC TRFRET 9.3.
`COc1ccccc1[C@@H]1C(c2ccccc2)=NN(c2ccc(Br)cc2)[C@H]1C(=O)N1CCOC1=O` gave PrPC TRFRET 5.3, GDH-TPI counter 1.8 and FBA Mtb inh 30.5*.
`CC(=O)c1cc(-c2csc(C=O)c2)c(=O)n2c1CCC2` gave PrPC TRFRET 3.3.
`C=CCNC(=O)CN(C(=O)c1csc2ccc(Cl)cc12)c1cccc(Br)c1` gave PrPC TRFRET 5.4.
COC(=O)C1CN(Cc2cn(CCOC(C)=O)nn2)CCS(=O)(=O)N1Cc1ccc(C)cc1 (centres undefined) was read as PrPC TRFRET -0.9.
O=C1OCCN1C(=O)[C@H]1[C@H](c2ccc(Cl)cc2)C(c2cccc(Cl)c2)=NN1c1ccccc1 was read as GDH-TPI counter 2.5, RecA splice inh -102.5, FBA Mtb inh 47.9* and BJeLR lethal 2.7.
Screening Cc1ccc(C(C[N+](=O)[O-])c2c(-c3ccccc3O)[nH][nH]c2=O)cc1 (centres undefined) returned PrPC TRFRET -0.8, GDH-TPI counter 1.9, RecA splice inh 52.7*, FBA Mtb inh 2.0 and BJeLR lethal 5.0.
`C/C(=N\NC(=O)Cc1cccs1)c1ccco1` gave PrPC TRFRET 10.9.
For COc1ccc(OC)c(NC(=O)c2ccccc2N(Cc2ccccc2)C(=O)C(C)Cl)c1 (centres undefined) the results were PrPC TRFRET -5.8.
`Oc1ccc(C=Nc2ccccc2-c2nc3ccccc3[nH]2)cc1` gave PrPC TRFRET 5.3, GDH-TPI counter 19.9, RecA splice inh -6.8, FBA Mtb inh active and BJeLR lethal 9.9.
`CC(=O)c1ccc(N2CCN(C(=O)c3ccc4c(=O)n(-c5ccccc5)c(=O)[nH]c4c3)CC2)cc1` gave PrPC TRFRET -3.9, GDH-TPI counter 35.3*, RecA splice inh 0.3, FBA Mtb inh 0.0 and BJeLR lethal 12.6.
For O=C1OCCN1C(=O)[C@H]1[C@H](c2ccc(Cl)cc2)C(c2ccccc2)=NN1c1ccc(Br)cc1 the results were PrPC TRFRET 6.1, GDH-TPI counter 9.1 and FBA Mtb inh 33.9*.
`O=C(CN1C(=O)S/C(=C\c2ccccc2)C1=O)NNC(=O)c1ccccc1O` gave PrPC TRFRET -5.1, GDH-TPI counter 31.1*, RecA splice inh -2.9, FBA Mtb inh 0.6 and BJeLR lethal -3.6.
Screening CCOC(=O)[C@@H]1CSCCS(=O)(=O)N1Cc1ccccc1 returned PrPC TRFRET -3.2.
Screening CC(=O)Nc1sc(N/N=C\c2ccc(O)cc2)nc1-c1cccs1 returned PrPC TRFRET -1.5, GDH-TPI counter 43.9*, RecA splice inh 2.3, FBA Mtb inh -0.5 and BJeLR lethal 9.5.
For Cc1cc(=O)oc2c(CN3CCN(CCO)CC3)c(O)ccc12 the results were PrPC TRFRET -9.3, GDH-TPI counter 11.4, RecA splice inh -41.0, FBA Mtb inh active and BJeLR lethal -5.0.
Screening C=CCn1c(-c2cccc(OC)c2)n[nH]c1=S returned PrPC TRFRET 2.3, GDH-TPI counter 0.0, RecA splice inh 0.0, FBA Mtb inh 0.8 and BJeLR lethal -2.6.
For CCOC(=O)C1C(=O)C=C(c2ccc(NS(C)(=O)=O)cc2)CC1c1ccco1 (centres undefined) the results were PrPC TRFRET -4.9, GDH-TPI counter 32.7*, RecA splice inh -7.8, FBA Mtb inh 10.3 and BJeLR lethal 1.2.

Source: PubChem BioAssay (several laboratories)
